High-throughput results: PubChem, National Center for Advancing Translational Sciences (NCATS)
In the library only some 18% were active in any assay of this set; here they are far more common.
TDP1 block: TDP1 (human) enzyme inhibition. 0.28% of 350,000 active. Potency, µM (highest dose often 130 µM), without a hit: at the top dose activity change, negative = inhibition, hits mostly inhibitors. Q9NUW8. AID 485290. recombinant TDP1, AlphaScreen DNA substrate cleavage; note: potency is the fitted concentration of half-maximal effect; % is set by controls: 0 for no effect and ±100 for the full control effect; nearly all actives have a fitted effect of over 40% in size
Target sequence (Q9NUW8 whole entry, looked up): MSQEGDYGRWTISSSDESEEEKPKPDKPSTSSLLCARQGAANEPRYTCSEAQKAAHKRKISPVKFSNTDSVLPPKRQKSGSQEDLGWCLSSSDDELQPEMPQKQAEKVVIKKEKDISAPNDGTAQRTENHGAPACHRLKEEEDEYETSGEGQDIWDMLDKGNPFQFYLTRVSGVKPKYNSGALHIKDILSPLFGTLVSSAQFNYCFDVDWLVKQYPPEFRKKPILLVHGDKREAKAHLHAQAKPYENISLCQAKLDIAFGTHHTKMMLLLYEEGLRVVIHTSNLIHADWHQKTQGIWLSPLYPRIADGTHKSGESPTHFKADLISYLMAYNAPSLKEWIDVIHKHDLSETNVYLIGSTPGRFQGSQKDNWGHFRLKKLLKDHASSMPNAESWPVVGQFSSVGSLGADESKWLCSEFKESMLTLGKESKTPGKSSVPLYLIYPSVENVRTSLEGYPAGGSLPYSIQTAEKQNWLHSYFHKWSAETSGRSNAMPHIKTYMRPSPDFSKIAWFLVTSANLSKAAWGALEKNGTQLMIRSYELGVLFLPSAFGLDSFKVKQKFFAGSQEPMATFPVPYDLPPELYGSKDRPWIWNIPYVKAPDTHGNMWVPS
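Steps: enzyme plus compound, 15 min RT; add biotin/phosphotyrosine-FITC oligonucleotide (15 nM final), react 5 min; add donor/acceptor beads (10 ug/ml final), 10 min; read AlphaScreen. Tdp1 at 1 nM final.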
TDP1 cell CPT: DT40-hTDP1 cell growth loss with CPT; chicken DT40 Tdp1-/-;hTDP1 cells + 20 nM CPT, ATP luminescence, 48 h; Potency, µM (series often up to 46.2 µM), for the others: top-dose activity change, negative = growth inhibition, most hits filed as inhibitors; 12% of 420,000 active; AID 686979; note: potency is the fitted concentration of half-maximal effect; % is set by controls: 0 for no effect and ±100 for the full control effect; nearly all actives have a fitted effect of over 55% in size
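Chicken DT40 Tdp1-/- cells complemented with human TDP1, 400 cells/well, exposed to compounds plus 20 nM camptothecin for at least 48 h at 37 C; viability read as ATP content by CellTiter-Glo luminescence.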
HepG2 tox: counter-screen for TGF-b inhibitors: cytotoxicity in HepG2 cells | AID 588856 | Potency, µM (highest dose often 46.1 µM), inactives show at the highest dose activity change, negative = cytotoxicity, actives largely listed as cytotoxic | HepG2 CAGA-GFP viability, ATP luminescence, 18 h | 0.76% of 410,000 active; note: potency is the fitted concentration of half-maximal effect
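HepG2 CAGA-GFP cells (1000/well, DMEM with 1% FBS) received compound, then TGF-beta at 500 pg/mL final, and were incubated 18 hours at 37 degrees C. Viability was read by CellTiter-Glo luminescence. Media-only wells were set as complete cell-killing and DMSO as no toxicity.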
TGFb inhibitor: TGF-b pathway inhibition; Potency, µM (series often up to 46.1 µM), inactives show top-dose activity, negative = inhibition, actives largely listed as inhibitors; HepG2 CAGA-GFP TGF-b/SMAD3 reporter, GFP fluorescence, 18 h; TGF-beta stimulated, 500 pg/mL final; AID 588855; 1.2% of 410,000 active; note: potency is the fitted concentration of half-maximal effect; % is set by controls: 0 for no effect and ±100 for the full control effect; nearly all actives have a fitted effect of over 65% in size
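Smad-responsive CAGA-GFP expression was quantified in HEPG2 cells exposed to compounds and 500 pg/mL final TGF-beta for 18 h at 37 degrees C; unstimulated wells defined full inhibition.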
IL1B secr inh: blocks inflammasome-driven IL-1 beta release; AID 743279; activity change, % at 57.5 µM; 4.7% of 360,000 active; THP-1 LPS/ATP IL-1B secretion, AlphaLISA, 16 h; hits give low values; in the data active = activity change below about -50%; inconclusive = mostly about -30% to -49%; note: % is set by controls: 0 for no effect and ±100 for the full control effect
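Secreted IL-1B measured by AlphaLISA bead assay after 16 h compound exposure of THP-1 cells; compounds (final up to 57.5 uM) added 1 h before LPS (250 ng/mL) and ATP (1.25 mM) stimulation; lower signal means less secretion.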
DT40 TDP1 no CPT: qHTS for Inhibitors of human tyrosyl-DNA phosphodiesterase 1 (TDP1): qHTS in cells in absence of CPT. 15% of 420,000 active. Potency, µM (highest dose often 46.2 µM), for inactives: at the highest dose activity change, negative = growth inhibition, usual class: inhibitors. DT40 Tdp1-/- hTDP1 cells, no CPT, ATP luminescence, 48 h. AID 686978, 2013; note: potency is the fitted concentration of half-maximal effect; % is set by controls: 0 for no effect and ±100 for the full control effect; nearly all actives have a fitted effect of over 55% in size
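A cellular qHTS used chicken DT40 cells lacking endogenous Tdp1 but carrying stably transfected human TDP1. Compounds were applied without camptothecin, and cell growth kinetics were judged by ATP-dependent luminescence after ≥48 hr.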
Starred values were filed as active, the others as inactive; i = inactive; ? = inconclusive; . = no result given; [ ] = another dose, or the depositor's remark. Unless noted, calls come from the whole dose curve; as a rule, active = well fitted curve in the direction sought with a large enough effect; inconclusive = small, poorly fitted or top-dose-only effect, or another doubt; inactive = no such curve, though single readings can be large; an effect the other way counts as inactive or inconclusive.

SMILES	TDP1 block	TDP1 cell CPT	HepG2 tox	TGFb inhibitor	IL1B secr inh	DT40 TDP1 no CPT
Cn1cc(CN2CCOc3ccc(C(O)C4CCCCC4)cc3C2)cn1 (stereo not drawn)	.	?	.	.	.	12µM*
Cc1c(Cl)cccc1NC(=S)N1CCCN(Cc2ccc(F)cc2)C1	2%	?	-4%	?	-88*	?
CC(C)n1ncc2c(C(=O)NCC(=O)Nc3ccccc3Br)cc(C3CC3)nc21	3%	?	-32%	?	-15	?
C=CCC(O)CC1C2C(CC(O)CC=C)C3C1C3C2OC(C)(C)C (stereo not drawn)	6%[21 µM]	.	.	.	.	.
COc1ccccc1N1CCN(c2nc(CNC(=O)C3CC34CCCC4)nc3ccccc23)CC1 (stereo not drawn)	.	-13%[9.04 µM]	.	.	.	21µM*
CC(=O)Nc1ccc(NC(=O)c2ccc(COc3ccc(Cl)cc3Cl)o2)cc1	3%	16µM*	-97%	?	.	16µM*
COc1ccc(C(=O)NCc2ccc3c(c2)CCN3C(=O)c2ccccc2)cc1	0%	23µM*	1%	49%	.	23µM*
Cc1cc(Br)cc(C)c1NC(=O)c1sc2ncn(Cc3cccc(F)c3)c(=O)c2c1C	2%	16µM*	-17%	-2%	.	18µM*
CCc1nc2c(OCc3ccc(OC)cc3)cccn2c1N(C)C(=O)C(C)C	.	?	-12%	4%	7	?
CC(C)(CNC(=O)CCC1CCCC1)CNC(=O)CCC1CCCC1	0%	-19%	1%	-9%	-23	?
CN(C)S(=O)(=O)c1cccc(NC(=O)CSc2nc3ccccc3[nH]2)c1	8%	?	-2%	?	-61*	?
CCOC(=O)Nc1ccc2c(c1)N(C(=O)OC)c1ccccc1CC2	-2%	?	7%	-8%	24	?
Cc1ccn2cc(-c3ccc4c(c3)NC(=O)CO4)nc2c1	-2%	0%	40%	0%	-13	-24%
COc1ccc(-c2cc(C)no2)cc1S(=O)(=O)NCCc1ccco1	3%	-24%	-15%	-6%	5	12%
COc1ccc(CCNC(=O)Cn2c(=O)n(-c3ccc(C)c(F)c3)c(=O)c3sccc32)cc1OC	0%	9.2µM*	3%	-6%	4	15µM*
C[N+]1=C(/C=C/Nc2ccccc2Cl)C(C)(C)c2ccccc21	9%	23µM*	-28%	?	-6	12µM*
CN(CC1CCCN(CCc2ccc(Cl)cc2)C1)C(=O)c1ccco1 (stereo not drawn)	.	?	4%	54%	-2	?
Cc1ccccc1OC(=O)c1cccnc1	.	3%	-2%	24%	11	-18%
Cc1ccc(NC(C(=O)c2ccccc2)c2ccccc2)cc1 (stereo not drawn)	.	?	-8%	?	-73*	13µM*
C=CCC[C@@H](Cc1ccc(F)cc1)C(=O)OC[C@@H](C)NC(=O)[C@@H](CC=C)CC(=O)N[C@H](CO)Cc1ccccc1	2%	15µM*	-17%	?	?	?
CN(C1=C(NC(=O)c2ccc(Cl)cc2)C(=O)c2ccccc2C1=O)c1ccccc1	-3%	5.8µM*	-53%	13µM*	-74*	10µM*
Cc1ccc(NC(=O)Cc2coc3c(C)c(C)ccc23)cc1Cl	-2%	-26%	-48%	?	.	-25%
CCOC(=O)C1(CCCc2ccccc2)CCN(C(=O)CCOC)CC1	.	0%	4%	13%	0	?
O=C1CCC=C1C(O)CCc1ccccc1 (stereo not drawn)	-1%	.	.	.	.	.
CCOc1cc(/C=N/N=C(N)N)ccc1OCc1ccc(Cl)cc1	-3%	15µM*	-95%	?	-108*	16µM*
SMILES	TDP1 block	TDP1 cell CPT	HepG2 tox	TGFb inhibitor	IL1B secr inh	DT40 TDP1 no CPT
COC(=O)[C@@]1(Sc2ccc(C)cc2)CC(=O)N(C(=O)CCc2ccccc2)[C@@H]1c1ccccc1	.	?	.	.	8	?
O=C1C=C(c2ccc3ncccc3c2)C[C@@H](c2ccc3c(c2)OCO3)C1	6%	2.1µM*	0%	?	9	2.6µM*
COc1ccc2sc(C)[n+](C)c2c1	0%	?	-2%	4%	-13	18µM*
Cc1ccc(C)c2sc(N3CCN(C(=O)C(C)(C)C)CC3)nc12	-3%	?	-19%	-25%	.	?
COC(=O)c1ccc(C)c(-n2c(=O)n(Cc3ccccc3)c(=O)c3[nH]cnc32)c1	.	?	-1%	0%	33	21µM*
Cc1cc(C)n(CCNC(=O)c2cc(COc3ccc(F)cc3Cl)on2)n1	.	?	5%	-12%	0	?
CCN(CC(=O)Nc1c(F)cccc1F)C(=O)c1ccc(C#N)cc1	.	0%	16%	4%	8	-7%
O=Cc1ccnc(-c2ccc(OC(=O)c3ccco3)cc2)n1	8%	5.2µM*	-3%	7%	-86*	5.8µM*
Cc1c(CC(=O)N2C[C@H]3C[C@@H](C2)c2cccc(=O)n2C3)c(=O)oc2cc3occ(C(C)(C)C)c3cc12	.	?	-4%	-19%	0	?
O=C(O)CCC(C(=O)O)N1C(=O)C2C3CCC(C3)C2C1=O (stereo not drawn)	.	-9%	-3%	-7%	?	-5%
COc1ccccc1C(=O)N/C(=C\c1ccccc1)C(=O)NCc1ccco1	3%[0.0935 µM]	4%	0%	-25%	-10	-14%
CCNC(=O)NC(=O)C(C)N1C(=O)NC(c2ccccc2)(c2ccccc2)C1=O (stereo not drawn)	.	-6%	4%	4%	-7	-13%
Cc1ccc(S(=O)(=O)NC(CC(C)C)C(=O)N2CCCC2)cc1 (stereo not drawn)	1%	?	-4%	-1%	i	-23%
CN(Cc1c(C(=O)N/N=C/c2ccccc2O)nnn1-c1nonc1N)C1CCCCC1	.	?	-97%	?	146	6.5µM*
Cc1cccc(-n2ncc3c2CCCC3NC(=O)Cc2c(C)noc2C)c1C (stereo not drawn)	0%	?	6%	1%	13	?
CCOC(CNC(=O)c1ccc(N2CCc3ccccc32)c([N+](=O)[O-])c1)OCC	12%	21µM*	-45%	-22%	-19	18µM*
CN(C)C(=O)/C(C#N)=C\c1cc(Br)c(Sc2ccc(Cl)cc2)o1	3%	?	-4%	?	-94*	15µM*
COc1ccc(C(C(=O)Nc2ccc(C(C)C)cc2)N(Cc2ccco2)C(=O)CC2NC(=O)NC2=O)cc1 (stereo not drawn)	8%	?	12%	?	-70*	?
Cc1csc(CNc2ncnc3cc(-c4ccc5c(c4)OCO5)ccc23)n1	0%	.	.	.	.	.
COc1ccccc1-n1cnc2sc(-c3ccccc3)cc2c1=O	-2%	?	-1%	-21%	-22	12µM*
